In the library only some 0.44% were active in any assay of this set; here they are far more common.
Chronic BCR inh: chronic active BCR signaling inhibition. AID 493014. hit rate 0.05% among 340,000. Potency, µM (titrated, usually from 46.1 µM), most hits filed as inhibitors. ABC-DLBCL IkBa-CBG/CBR reporter, luminescence ratio, 4 h; active = well fitted inhibition curve with a large enough effect in the signal ratio, with a control signal flat, not every such curve was filed as active; inconclusive = small, poorly fitted or top-dose-only effect, or effect the other way, or a change in a side signal; the % refers to the signal ratio
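Cell line TMD8 (human ABC DLBCL), stably expressing tet-inducible CBG68-IkBa fusion and CBR; IMDM/0.5% FBS; cpd up to 46 uM; dox induction, 4 h, 37C/5% CO2; dual luminescence; green/red ratio; MG132 control.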
Tb PFK inh-1: T. brucei PFK enzyme inhibition; O15648; T. brucei PFK, ADP-Glo luminescence; Potency, µM (top dose mostly 57.5 µM), most hits filed as inhibitors; hit rate 0.17% among 330,000; also: nearly all actives have a fitted effect of over 60% in size
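PFK 1.25 nM, F6P 0.5 mM, ATP 0.1 mM, 0.1 M TEA pH 8.0, 5 mM MgCl2, 0.01% Tween20, 0.1% BSA; 45 min RT. ADP-Glo readout. qHTS titration up to 57 uM; curves fitted, compounds curve-classed.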
Rango-impB inh: inhibitors of Rango-importin beta complex formation. hit rate 0.031% among 340,000. Q14974. Rango CFP/YFP FRET sensor + importin beta, 45 min. Potency, µM (top dose mostly 92.2 µM). AID 540263; calls by dose curve; also: nearly all actives have a fitted effect of over 15% in size
Target sequence (Q14974 whole entry, looked up): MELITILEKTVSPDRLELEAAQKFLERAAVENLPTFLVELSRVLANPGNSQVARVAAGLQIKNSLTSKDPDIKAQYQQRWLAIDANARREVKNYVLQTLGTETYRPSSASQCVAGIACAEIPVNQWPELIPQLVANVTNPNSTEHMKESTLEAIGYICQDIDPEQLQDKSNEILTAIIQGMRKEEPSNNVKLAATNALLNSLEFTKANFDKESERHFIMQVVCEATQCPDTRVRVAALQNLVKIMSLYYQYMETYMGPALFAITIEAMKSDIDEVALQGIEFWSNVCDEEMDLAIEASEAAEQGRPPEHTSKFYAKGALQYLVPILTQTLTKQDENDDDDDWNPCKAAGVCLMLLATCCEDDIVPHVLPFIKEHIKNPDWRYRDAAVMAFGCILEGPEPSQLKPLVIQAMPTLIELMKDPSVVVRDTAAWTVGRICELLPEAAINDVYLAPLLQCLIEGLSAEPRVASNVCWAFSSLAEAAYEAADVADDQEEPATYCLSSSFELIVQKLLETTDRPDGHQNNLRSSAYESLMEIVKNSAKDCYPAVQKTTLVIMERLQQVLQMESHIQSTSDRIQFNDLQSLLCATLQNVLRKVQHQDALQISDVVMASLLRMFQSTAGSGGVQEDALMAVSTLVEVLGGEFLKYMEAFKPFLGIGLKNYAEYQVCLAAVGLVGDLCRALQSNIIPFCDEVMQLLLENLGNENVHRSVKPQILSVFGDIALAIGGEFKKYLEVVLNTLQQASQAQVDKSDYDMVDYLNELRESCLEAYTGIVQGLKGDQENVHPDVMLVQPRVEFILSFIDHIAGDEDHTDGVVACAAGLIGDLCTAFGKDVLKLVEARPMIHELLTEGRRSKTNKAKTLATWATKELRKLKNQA
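FRET biosensor Rango (snurportin 1 IBB between N-terminal EYFP and C-terminal Cerulean), 50 nM in PBS/1 mM DTT/0.02% Tween-20/0.1% BSA, preincubated 5 min RT with compound; 0.125 microM importin beta added, 45 min RT, CFP/YFP FRET ratio read.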
Rango dissoc inh: prevents RanGTP from dissociating the Rango-importin beta complex; hit rate 0.071% among 340,000; O95149+P62826; Biochemical FRET Rango-importin beta, RanGTP-induced dissociation; AID 540253; Potency, µM (doses to about 46.1 µM); calls by dose curve; also: nearly all actives have a fitted effect of over 45% in size
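FRET read at 45 min, room temperature: inhibitors block the CFP/YFP signal rise when RanGTP (0.6 uM Ran, 2 mM GTP, 0.2 uM RCC1) frees Rango (0.1 uM) from importin beta (0.25 uM). Pre-read after 5 min compound exposure flags interference.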
Lamin A splicing: LMNA splicing modulation | AID 1487 | Potency, µM (doses to about 46.1 µM), hits mostly inhibitors | HeLa LMNA splicing GFP/RFP minigene ratio, 48 h | hit rate 0.01% among 200,000; active = well fitted inhibition curve with a large enough effect in the signal ratio, with a control signal flat, not every such curve was filed as active; inconclusive = small, poorly fitted or top-dose-only effect, or effect the other way, or a change in a side signal; the % refers to the signal ratio
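S3 HeLa stable clones carrying a lamin A-EGFP splicing minigene plus DsRed2 were seeded at 600 cells/well in Opti-MEM with 2% FBS, pin-dosed and incubated 48 h at 37°C. Acumen cytometry (488 nm) gave the GFP/RFP total-intensity ratio.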
Luc counter: blocks Kinase-Glo luciferase, a counter-screen artifact | Q27757 | Potency, µM (doses to about 38.3 µM), hits mostly inhibitors | hit rate 0.28% among 200,000 | Kinase-Glo luciferase, ATP luminescence, 8 min; also: nearly all actives have a fitted effect of over 60% in size
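Light output from Kinase-Glo luciferase with luciferin and 10 uM ATP in 50 mM imidazole pH 7.2, KCl, MgCl2, Tween 20, BSA; compound pin-delivered, 8-min ambient incubation, then luminescence read.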
TbPFK ATP: Tb phosphofructokinase inhibition, orthogonal luminescence. shares compounds with Tb PFK inh-1. Tb PFK enzyme, ATP depletion, Kinase-Glo Plus luminescence. Potency, µM (highest dose often 57.5 µM). hit rate 47% among 1,100; calls by dose curve; also: nearly all actives have a fitted effect of over 60% in size
Tb PFK inh-2: validation of T. brucei phosphofructokinase inhibitors | Potency, µM (top dose mostly 57.5 µM), actives largely listed as inhibitors | purified T. brucei PFK, ADP-Glo luminescence, 45 min | hit rate 41% among 1,100 | shares compounds with Tb PFK inh-1; also: nearly all actives have a fitted effect of over 60% in size
Large screens that a line does not name were inactive (follow-up assays come after a bar, where shown). Unless noted, calls follow the shape of the dose curve; as a rule, active = well fitted curve in the direction sought with a large enough effect; inconclusive = small, poorly fitted or top-dose-only effect, or another doubt; inactive = no such curve, though single readings can be large; an effect the other way counts as inactive or inconclusive.

O=C1C=C(c2ccccc2)C(=O)N1Nc1ccccc1	Chronic BCR inh inconclusive, Tb PFK inh-1 24µM | TbPFK ATP 21µM | Tb PFK inh-2 inconclusive
Cc1c(Nc2cc(Cl)c3nonc3c2[N+](=O)[O-])c(=O)n(-c2ccccc2)n1C	Chronic BCR inh inconclusive, Tb PFK inh-1 inconclusive (no result: Lamin A splicing) | TbPFK ATP inconclusive | Tb PFK inh-2 inconclusive
COc1ccc(C(=O)C2CCCN(Cc3ccc(F)cc3F)C2)cc1F (centres undefined)	none (no result: Lamin A splicing, Luc counter)
CC(C)Cc1nnc(NC(=O)CCC(=O)N2CCN(CCOC(c3ccccc3)c3ccccc3)CC2)s1	none
COC(=O)C1=C(c2ccc(OCc3ccccc3)cc2)C[C@@H]2CC[C@H]1N2C(=O)NCc1cccc(OC)c1	Chronic BCR inh inconclusive (no result: Lamin A splicing, Luc counter)
N#Cc1c(N)nc2c(c1N)CC(CCl)O2 (centres undefined)	Tb PFK inh-1 inconclusive, Rango-impB inh inconclusive | TbPFK ATP inactive | Tb PFK inh-2 inactive
CCCC(C)C1(CC)C(=O)NC(=O)N=C1N (centres undefined)	none
Nc1ccccc1Sc1nc2ccccc2[nH]1	Chronic BCR inh inconclusive, Tb PFK inh-1 inconclusive, Lamin A splicing inconclusive | TbPFK ATP 17µM | Tb PFK inh-2 inconclusive
CN1[C@@H]2CC[C@H]1CC(O)C2 (some centres undefined)	Lamin A splicing inconclusive (no result: Chronic BCR inh, Tb PFK inh-1, Rango-impB inh, Rango dissoc inh)
CC(=O)[C@H]1[C@H]([C@H](O)[C@H](O)CO)O[C@](O)(C(=O)O)C[C@@H]1O	Tb PFK inh-1 1.7µM (no result: Lamin A splicing, Luc counter) | TbPFK ATP inconclusive | Tb PFK inh-2 inactive
CCCCn1c(O)c(C(CC)=NCc2ccc3c(c2)OCO3)c(=O)[nH]c1=O	Chronic BCR inh inconclusive
O=C(O)C(Cc1ccccc1)N1C(=O)/C(=C/C=C/c2ccco2)SC1=S (centres undefined)	Tb PFK inh-1 inconclusive, Rango-impB inh inconclusive, Rango dissoc inh inconclusive (no result: Lamin A splicing, Luc counter) | TbPFK ATP 21µM | Tb PFK inh-2 inconclusive
COc1cc(/C=C/c2[nH]c(=O)[nH]c(=O)c2[N+](=O)[O-])cc([N+](=O)[O-])c1O	Tb PFK inh-1 inconclusive (no result: Lamin A splicing, Luc counter) | TbPFK ATP inactive | Tb PFK inh-2 inconclusive
O=C1N(c2ccc(Cl)c(Cl)c2)CN(Cc2ccccc2)CN1n1cnnc1	Tb PFK inh-1 27µM | TbPFK ATP inconclusive | Tb PFK inh-2 inactive
CN1C(=O)/C(=C/C=C/c2ccco2)C(=O)NC1=S	Tb PFK inh-1 inconclusive, Rango-impB inh inconclusive (no result: Lamin A splicing, Luc counter)
O=C1NC(=O)N(Cc2ccccc2)C(=O)/C1=C\C=C\c1ccco1	Chronic BCR inh inconclusive, Rango-impB inh inconclusive, Rango dissoc inh inconclusive, Lamin A splicing inconclusive
O=C(O)CC(C(=O)O)N1C(=O)/C(=C/C=C/c2ccco2)SC1=S (centres undefined)	Tb PFK inh-1 8.5µM, Rango-impB inh inconclusive (no result: Lamin A splicing, Luc counter) | TbPFK ATP 2.1µM | Tb PFK inh-2 6µM
COC(=O)C1=C(c2ccc(F)cc2F)C[C@@H]2CC[C@H]1N2C(=O)NCc1ccco1	Rango-impB inh inconclusive (no result: Lamin A splicing, Luc counter)
COC(=O)C1=C(C)OC(N)=C(C#N)C12C(=O)Nc1ccccc12 (centres undefined)	none (no result: Lamin A splicing)
CCn1c(C)c(CS(=O)(=O)c2ccccc2)[nH]c1=O	Chronic BCR inh inconclusive, Tb PFK inh-1 inconclusive (no result: Lamin A splicing) | TbPFK ATP inactive | Tb PFK inh-2 inconclusive
O=C(Cn1sc2ccccc2c1=O)NC12CC3CC(CC(C3)C1)C2	Chronic BCR inh inconclusive, Tb PFK inh-1 4.3µM | TbPFK ATP inconclusive | Tb PFK inh-2 9.5µM
O=C(Nc1ccc(Cl)c([N+](=O)[O-])c1)ONC1=NCCCCC1	Chronic BCR inh inconclusive, Tb PFK inh-1 inconclusive (no result: Lamin A splicing) | TbPFK ATP inconclusive | Tb PFK inh-2 inconclusive
Oc1c(Cl)cc(Cl)cc1CN1CCN(Cc2ccccc2)CC1	Lamin A splicing inconclusive

Compound activity as filed in PubChem.
